Cycloheximide cs: Cycloheximide Counterscreen for Small Molecule Inhibitors of Shiga Toxin | max response, % | cell reporter, cycloheximide protein synthesis inhibition counterscreen | hit rate 12% among 300,000 | AID 2314, 2010; in the data active = max response mostly above about 13%, no sharp cut-off; inactive = mostly below about 14%; note: read at 38.3 µM for the half of the compounds with a filed dose
Pf growth 48h: Primary qHTS for delayed death inhibitors of the malarial parasite plastid, 48 hour incubation. Potency, µM (doses to about 28.7 µM), actives largely listed as inhibitors. AID 504832, 2011. hit rate 5.9% among 310,000. P. falciparum luciferase growth in erythrocytes, 48 h
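First compound was added to culture medium, then infected red cells at 0.1% parasitemia and 2% hematocrit (final). After incubation at 37 C under 5% CO2, luciferase detection reagent was dispensed and light output recorded.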
Sm TGR block: qHTS Assay for the Inhibitors of Schistosoma Mansoni Peroxiredoxins; Schistosoma mansoni thioredoxin glutathione reductase (TGR), Q962Y6; hit rate 3% among 360,000; Potency, µM (doses to about 114 µM), usual class: inhibitors; purified TGR, DTNB reduction, TNB absorbance 405 nm; note: nearly all actives have a fitted effect of over 60% in size
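TGR 20 nM + NADPH 100 uM (dispensed conc.), cpd preinc 15 min RT; start with NADPH (500 uM addition) then DTNB (15 mM addition). Kinetic TNB absorbance, 405 nm filter. Four-parameter Hill fit across titration.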
Pf growth 96h: Primary qHTS for delayed death inhibitors of the malarial parasite plastid, 96 hour incubation. P. falciparum luciferase reporter growth, 96 h. Potency, µM (highest dose often 28.7 µM), most hits filed as inhibitors. hit rate 6.9% among 320,000. AID 504834, 2011
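P. falciparum expressing integrated firefly luciferase, in erythrocytes at 2% hematocrit, 0.05% parasitemia, incubated with compounds 96 h at 37 C, 5% CO2. Growth inhibition read as loss of luminescence; two-generation exposure targets delayed-death apicoplast inhibitors.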
NS1 function inh: qHTS Assay for Inhibitors of Influenza NS1 Protein Function; Potency, µM (doses to about 46.1 µM); hit rate 0.4% among 270,000; calls by dose curve; note: actives are rising curves; nearly all actives have a fitted effect of over 50% in size
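S. cerevisiae expressing influenza A NS1, grown in glucose, washed, then diluted 1:100 into pH 6.0 -URA galactose medium with 23 nl compound. Growth recovery read as OD600; NS1-free strain serves as control.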
Shiga toxin inh: A qHTS for Small Molecule Inhibitors of Shiga Toxin. Vero cells, Shiga toxin protein synthesis inhibition reporter. inhibition, % at 38.7 µM. hit rate 9.2% among 290,000; in the data active = inhibition mostly above about 28%, no sharp cut-off; inactive = mostly below about 43%
Numbers stand for hits; - = inactive; ? = inconclusive; . = no result shown; [ ] = another dose, or the depositor's remark. In the library only some 21% were active in any assay of this set; here they are far more common. Unless noted, calls come from the whole dose curve; as a rule, active = well fitted curve in the direction sought with a large enough effect; inconclusive = small, poorly fitted or top-dose-only effect, or another doubt; inactive = no such curve, though single readings can be large; an effect the other way counts as inactive or inconclusive.

SMILES | Cycloheximide cs | Pf growth 48h | Sm TGR block | Pf growth 96h | NS1 function inh | Shiga toxin inh
Cc1nc(C)c(-c2ccc(SCc3cccc(F)c3)nn2)s1 | 21 | - | - | - | - | -
CCCCOc1cc(C(=O)NCCN(CC)CC)c2ccccc2n1 | - | 13.1µM | - | 10.4µM | - | -
C#Cc1ccc([C@@H]2C=C(C(=O)N3CCN(Cc4ccc5c(c4)OCO5)CC3)O[C@H](OCC)[C@H]2CCCO)cc1 | - | - | - | - | - | -
O=C(OC(C(=O)Nc1ccc(Cl)cc1C(F)(F)F)c1ccccc1)c1c(Cl)cccc1Cl (stereo not drawn) | - | 12µM | - | - | - | -
CC(=O)Oc1ccc(C2OC(=O)c3ccccc3N2C(C)=O)cc1 (stereo not drawn) | - | . | - | - | - | -
CCOC(=O)c1[nH]c2ccccc2c1NC(=O)c1ccccc1F | . | . | - | . | . | .
COc1ccc(S(=O)(=O)N2CCOCC2)cc1NC(=O)CN1C(=O)NC2(CCCC2)C1=O | . | - | - | - | . | .
Nn1c(SCC(=O)Nc2c(Cl)cccc2Cl)nncc1=O | . | ? | - | ? | . | .
CC(C)[C@@H](C(=O)NCc1ccco1)N1C(=O)N2CCc3c([nH]c4ccccc34)[C@@]2(C)C1=O | - | ? | - | ? | - | -
Cc1cccc([C@@H]2[C@@H]3C(=O)N(Cc4ccccc4)C(=O)[C@@H]3[C@]3(Cc4ccc(Cl)cc4)C(=O)N(c4ccccc4)C(=O)N23)c1 | - | ? | - | ? | - | -
Cc1ccc(-n2ccc(-c3nn(-c4ccccc4)ccc3=O)n2)cc1 | - | ? | - | 7.4µM | . | -
O=C(Nc1cccnc1Oc1ccc(Cl)cc1)c1cccc2ccccc12 | - | - | - | - | - | -
O=c1[nH]c(C(Cl)Cl)nc2sc3c(c12)CCN(Cc1ccccc1)C3 | - | - | ? | ? | - | -
CCOC(=O)C1(Cc2cccc(OC)c2)CCN(Cc2cccc(OC)c2OC)CC1 | - | ? | - | ? | - | -
COc1ccc(C2C(=O)N(C3CCCCC3)CC(=O)N2CCc2ccc(OC)c(OC)c2)cc1 (stereo not drawn) | . | . | - | . | . | .
Cc1ccc2c(c1)C(c1ccccc1)N(C(=O)CC(C)C)CC(=O)N2 (stereo not drawn) | - | ? | - | ? | - | -
C#Cc1ccc(CN2CCCC(C(=O)Nc3ccccc3Oc3cccnc3)C2)cc1 (stereo not drawn) | - | 10µM | - | - | - | -
Nc1nc(-c2ccc(F)cc2)cc(C(F)(F)F)n1 | - | - | - | . | - | -
Cc1cccc(Cn2ccc(NC(=O)c3ccc4c(c3)OCO4)n2)c1 | 28 | - | - | ? | . | 74
COc1ccc(C2(c3ccc(OC)cc3)NC(=O)N(Cn3nnc4ccccc4c3=O)C2=O)cc1 | - | 12µM | - | ? | - | -
O=C(Nc1ccccc1)c1ccc(-n2cnnn2)cc1 | 15.4 | - | - | - | - | 23.2
CCc1ccc(-c2nn(CC(=O)Nc3ccccc3C)c3c2cnc2ccc(C)cc23)cc1 | . | . | - | . | . | .
CC1=C(C(=O)Nc2ccccc2)C(c2ccco2)C(C#N)=C(SCC(=O)Nc2cccc(C)c2C)N1 (stereo not drawn) | - | 2.6µM | - | ? | ? | -
Cc1nnc2n(-c3ccc(Cl)cc3)c(=O)c3c4c(sc3n12)CN(C)CC4 | - | - | - | . | - | -
Cc1ccc(S(=O)(=O)Cc2ccc(C(=O)N3CCCCCC3)o2)cc1 | - | . | 15.8µM | - | - | -
SMILES | Cycloheximide cs | Pf growth 48h | Sm TGR block | Pf growth 96h | NS1 function inh | Shiga toxin inh
COc1ccc(Cn2c(-c3ccc(C)cc3)c[n+]3ccccc23)cc1 | - | 0.37µM | - | 0.104µM | - | -
Fc1ccc2[nH]c3c(N4CCN(c5ccccc5)CC4)ncnc3c2c1 | - | 13µM | - | 12µM | - | -
O=c1c2ccccc2nc(-c2ccccc2)n1CCCN1CCOCC1 | - | - | - | . | - | -
CC(C)CNC(=O)CSc1n[nH]c(=O)n1CCc1ccccc1 | - | - | - | - | - | -
O=C(Nc1ccc(C(=O)N2CCCCC2)cc1)Nc1cccc(Cl)c1 | 32.7 | ? | - | - | - | 72.4
COCC(C)n1c(SCC(=O)NC(=O)Cc2ccccc2)nc2ccccc2c1=O (stereo not drawn) | . | - | - | - | . | .
O=C(N/N=C/c1cc([N+](=O)[O-])ccc1N1CCCCCC1)c1ccccn1 | - | ? | - | ? | . | -
Cc1ccccc1CSCC(=O)NCc1ccco1 | - | - | ? | - | - | 36
COc1ccccc1OC(=O)c1ccc(SC)cc1OC | 13.9 | - | - | . | - | -
O=[N+]([O-])c1cccc(-n2nnnc2CN2CCCC2)c1 | - | - | - | - | . | -
CCOC(=O)c1ccc(-n2c(CN3CCC(C(N)=O)CC3)nc3ccc([N+](=O)[O-])cc3c2=O)cc1 | - | ? | 11.2µM | ? | . | -
c1cncc(C2Nc3ccccc3-c3nc4ccccc4n32)c1 (stereo not drawn) | 30 | . | - | - | - | 29
COc1cc(CN2CCN(Cc3ccco3)CC2)cc(OC)c1 | - | - | - | 2.08µM | - | -
COc1ccc(CCNC(=O)c2cc(=O)[nH]c3ccc(S(=O)(=O)N4CCCCC4)cc23)cc1OC | . | . | - | . | . | .
CCOc1ccc(N2C(=O)C3CC(C)=C(C)CC3C2=O)c([N+](=O)[O-])c1 (stereo not drawn) | - | - | 20µM | ? | - | -
Oc1ccc(-c2nnc(-c3ccc(O)cc3)nn2)cc1 | 25.7 | ? | ? | ? | - | -
CN(Cc1nc(-c2ccccc2)no1)C(=O)c1ccco1 | - | - | - | - | - | -
Cc1ccc(C(=O)NCC(c2ccco2)S(=O)(=O)c2ccccc2)cc1C (stereo not drawn) | . | . | - | . | . | .
CC(C)OCCCN1C=C2C(=O)C(C)(OC(=O)CCc3ccccc3)C(=O)C=C2C=C1c1ccc(C#N)cc1 (stereo not drawn) | - | 10µM | - | ? | - | -
Cc1nc(NC(=O)c2ccccc2)sc1Cc1ccc2c(c1)OCO2 | 68 | - | - | - | - | 25
COc1ccc(C(CNC(=O)C(CCSC)NC(=O)c2ccccc2Cl)N2CCCCC2)cc1 (stereo not drawn) | . | 7.4µM | - | ? | . | .
COC(=O)c1cc(-c2ccc(Cl)cc2Cl)n[nH]1 | 29 | - | - | - | . | 63
Cc1ccc(C(=O)CSc2nnc3c4ccccc4nc(C(C)(C)C)n23)cc1 | - | - | - | - | - | -
Cc1ccc(S(=O)(=O)N2CCN(C(=O)CN3CCOCC3)C2c2ccccc2)cc1 (stereo not drawn) | - | - | 40µM | - | - | -
O=C(/C=C/c1ccc2c(c1)OCO2)c1ccco1 | 17 | - | - | 6.6µM | - | 29
C/C(Cn1nc([N+](=O)[O-])cc1C)=N\NC(=O)COc1ccc(Cl)cc1Cl | - | - | - | - | - | -
NS(=O)(=O)c1ccc(NC(NC(=O)c2cccnc2)C(Cl)(Cl)Cl)cc1 (stereo not drawn) | - | - | - | - | - | -
